Methyltransferases = Primary Screen for Target Class Profiling of Small Molecule Inhibitors of Methyltransferases. purified enzyme, MTase-Glo SAH luminescence; active compounds read low. calls only at 40 µM. actives 3.9% (n = 25,000); call rule not given here
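Each enzyme was reacted with SAM and its substrate, with compounds tested once at 40 uM; SAH formed was read by MTase-Glo luminescence.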
Starred values were filed as active, the others as inactive; i = inactive; + = active, no number; ! = not active in a repeat. Many of the other results were omitted from the sample, so hits are more common in it than they were. % is scaled to controls: 0 for no effect and ±100 for the full control effect.

SMILES	Methyltransferases
CCC(C)NC(=O)c1ccc2c(=O)n(C(C)C)c3nn(CC(=O)Nc4ccc(Cl)cc4)c(=O)n3c2c1 (stereo unspecified)	i
CCOC(=O)C1CCN(S(=O)(=O)c2cc3[nH]c(=O)[nH]c3cc2C)CC1	i
CCC(C)NC(=O)c1ccc2c(=O)n(CC(C)C)c3nnc(SCC(N)=O)n3c2c1 (stereo unspecified)	i
Cc1ccccc1NC(=O)CSc1nnc2n(CCc3ccccc3)c(=O)c3ccccc3n12	i
C=CC[N+]1([C@H]2C[C@H]3[C@@H]4CC[C@H]5C[C@H](OC(C)=O)[C@@H](N6CCCCC6)C[C@]5(C)[C@H]4CC[C@]3(C)[C@H]2OC(=O)CC)CCCCC1	+
COc1cc(COC2OC(CO)C(O)C(O)C2O)cc(OC)c1O (stereo unspecified)	i
CCCn1c(=O)c2ccc(C(=O)NCC(C)C)cc2n2c(SCC(=O)Nc3ccccc3F)nnc12	i
COCCCN1C(=O)c2ccccc2CC1(C)C(=O)NC1CCCCCCC1 (stereo unspecified)	i
O=C(Cn1ccc2cc(S(=O)(=O)N3CCCCC3)ccc21)NCc1cccnc1	i
Cc1sc2c(c1C)C(c1ccc(Cl)cc1)=N[C@H](CC(=O)NCCCCNC(=O)COc1cccc3c1C(=O)N([C@H]1CCC(=O)NC1=O)C3=O)c1nnc(C)n1-2	+
CCCCNc1ncc(C(=O)NCc2ccc(-n3ccnc3)cc2)c(NC2CCC(O)CC2)n1 (stereo unspecified)	+
CCCn1c(=O)c2ccc(C(=O)NCC(C)C)cc2n2c(=O)n(Cc3ccccc3Cl)nc12	i
O=C(CCCc1nnc2n3nc(-c4ccccc4)nc3c3ccccc3n12)N1CCN(c2ccc(F)cc2)CC1	i
O=C(/C=C/c1ccccc1)OCC1=CC[C@@H]2C(C(=O)O)=CO[C@@H](O[C@@H]3O[C@H](CO)[C@@H](O)[C@H](O)[C@H]3O)[C@H]12	i
Fc1ccccc1CN1CCCC2(CCN(c3cnccn3)C2)C1 (stereo unspecified)	i
N#Cc1ccc(-c2csc(NN=C3CCCC3)n2)cc1	+!
O=C(CCc1nnc2n(Cc3ccc(F)cc3)c(=O)c3ccccc3n12)N1CCN(C2CCCCC2)CC1	i
CC(C)n1c(=O)c2ccc(C(=O)NC3CCCCC3)cc2n2c(=O)n(CC(=O)NC(C)(C)C)nc12	i
Cc1ccc(C)c(Cn2nc3n(C(C)C)c(=O)c4ccc(C(=O)NC5CCCC5)cc4n3c2=O)c1	i
O=C(Cn1ccc2cc(S(=O)(=O)N3CCCC3)ccc21)NCc1ccc(F)cc1	i
O=S(=O)(c1ccccc1)c1nnn2c1nc(NC1CCN(Cc3ccccc3)CC1)c1cc(Cl)ccc12	i
CCC(C)NC(=O)c1ccc2c(=O)n(C3CC3)c3nn(CC(=O)NC4CCCC4)c(=O)n3c2c1 (stereo unspecified)	i
CCc1nc(C(N)=O)c(Nc2ccc(N3CCC(N4CCN(C)CC4)CC3)c(OC)c2)nc1NC1CCOCC1	+
COC(=O)c1cc2n(n1)CC(C)(C(=O)NC1CCCC1)N(Cc1ccccc1OC)C2=O (stereo unspecified)	i
CN1CCN(CCOc2cc(OC3CCOCC3)c3c(Nc4c(Cl)ccc5c4OCO5)ncnc3c2)CC1	+
SMILES	Methyltransferases
CCOc1ccc(N2C(=O)c3cc4sc(CC)cc4n3CC2(C)C(=O)NC2CCC(C)CC2)cc1 (stereo unspecified)	i
NS(=O)(=O)c1ccc(Nc2nc(OCC3CCCCC3)c3[nH]cnc3n2)cc1	+
COc1cccc(N2CCN(S(=O)(=O)c3cc4[nH]c(=O)[nH]c4cc3Br)CC2)c1	i
CC(C)OCCCn1c(=O)c2ccccc2n2c(=O)n(CC(=O)NCc3ccccc3Cl)nc12	i
Cc1ccc(CN2C(=O)c3ccc(-c4ccco4)n3CC2(C)C(=O)NC2CCCC2)cc1 (stereo unspecified)	i
CN1C(=O)c2cc(C(=O)NCc3ccc(Cl)cc3)nn2CC1(C)C(=O)NC1CCCC1 (stereo unspecified)	i
CC(=O)OC1CC(=O)C2(C)C3CC4=C(OC(C)CC4=O)OC3(C)CCC2C1(C)C (stereo unspecified)	+
O=C1NC2CCCCN2C12CCN(CCCN1c3ccccc3CCc3ccc(Cl)cc31)CC2 (stereo unspecified)	+
CC(C)CNC(=O)c1ccc2c(=O)n(CC(C)C)c3nnc(SCC(=O)NC(C)(C)C)n3c2c1	i
CC(C)NCC(O)c1ccc(O)c(O)c1 (stereo unspecified)	i
CCCn1c(=O)c2ccc(C(=O)NC(C)C)cc2n2c(SCc3ccc(F)cc3)nnc12	i
CCC(C)NC(=O)Cn1nc2n(Cc3ccccc3)c(=O)c3ccc(C(=O)NC(C)C)cc3n2c1=O (stereo unspecified)	i
O=C1c2ccccc2C(=O)c2cc(S(=O)(=O)NC3CCCCC3)ccc21	i
CC1(C(=O)NC2CCCC2)Cn2c(ccc2-c2ccco2)C(=O)N1CCN1CCCCCC1 (stereo unspecified)	i
COCCCN1C(=O)c2nc3ccccc3n2CC1(C)C(=O)NC1CCC(C)CC1 (stereo unspecified)	i
CCCn1c(=O)c2ccc(C(=O)NC3CCCC3)cc2n2c(=O)n(Cc3cccc(OC)c3)nc12	i
CC(C)NC(=O)c1ccc2c(=O)n(C(C)C)c3nn(CC(=O)Nc4cccc(Cl)c4)c(=O)n3c2c1	i
CC1CCC2(CO)C(C(=O)O)=CCCC2C1(C)CCc1ccoc1 (stereo unspecified)	+
O=C(O)c1cc(-c2c(-c3ccccc3)nn3ccccc23)n[nH]c1=O	i
N.N.N.N.N.N.N.N.N.N.N.N.N.N.O.O.[Ru+4].[Ru+5].[Ru+5]	+
Cn1ccc2cc3c(cc21)CCN3C(=O)Nc1cccnc1	+
COc1cc2nc(N3CCN(C)CC3)nc(NC3CCN(Cc4ccccc4)CC3)c2cc1OC	+!
CCCCCNC(=O)c1ccc2c(=O)nc3c(-c4cccc(F)c4)n[nH]n3c2c1	i
CC(C)Cn1c(=O)c2ccc(C(=O)NC(C)C)cc2n2c(SCC(N)=O)nnc12	i
CC1CCC(NC(=O)c2ccc3c(=O)nc4c(-c5cccc(F)c5)n[nH]n4c3c2)CC1 (stereo unspecified)	i
SMILES	Methyltransferases
CCCC1c2ccc(C)n2CCN1C(=O)Nc1ccc(CC(=O)OCC)cc1 (stereo unspecified)	i
O=C(CCn1ccc2cc(S(=O)(=O)N3CCCCC3)ccc21)NC1CCCCC1	i
COc1cc(-c2nnc3n(CCc4ccccc4)c(=O)c4ccccc4n23)ccc1O	i
CC1=CC(=O)C2C(C)(C)CCC[C@]2(C)[C@H]1CO (stereo partly specified)	i
CC(C)=CCC(O)/C(C)=C/CO[C@@H]1O[C@H](CO)[C@@H](O)[C@H](O)[C@H]1O (stereo partly specified)	+
C=C1C(=O)OC2CC3(C)C(CC12)C(C)=CC(O)C3OC(C)=O (stereo unspecified)	+
Cc1cnc(C2CC2)n1C1CCCN(C(=O)c2ccoc2)C1 (stereo unspecified)	i
CCOc1ccc(NC(=O)N2Cc3c(sc4c3CCCC4)-n3cccc3C2c2cc(F)cc(F)c2)cc1 (stereo unspecified)	i
CC(C)CCNC(=O)CCc1nnc2n(Cc3ccccc3Cl)c(=O)c3ccccc3n12	i
NS(=O)(=O)OC[C@@H]1C[C@@H](n2ccc3c(N[C@H]4CCc5ccccc54)ncnc32)C[C@@H]1O	+
CCc1cc2c(cc3n2CC(C)(C(=O)NC2CCCCCC2)N(CCN2CCCC2)C3=O)s1 (stereo unspecified)	i
CN1C(=O)c2cc(C(=O)NCc3ccccn3)nn2CC1(C)C(=O)NC1CCCCCC1 (stereo unspecified)	i

From PubChem BioAssay
